Source: PubChem BioAssay (Tox21)
Results filed as inconclusive are left out. Activity calls are given as the source filed them. Unless noted, calls follow the shape of the full dose curve.

Experiments:
[1] = Nuclear factor erythroid 2-related factor 2/antioxidant responsive element (Nrf2/ARE) small molecule agonists: qHTS cell viability counter screen in human keratinocytes (AID 1919968; active = well fitted curve in the direction sought with a large enough effect in the repeat runs; an effect the other way counts as inactive or inconclusive; also: nearly all actives have a fitted effect of over 55% in size)
Outline: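 Parallel cytotoxicity read: KeratinoSens HaCaT cells, compound treatment 23 h, viability by CellTiter-Fluor fluorescence 1 h post-reagent.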

[2] = Nuclear factor erythroid 2-related factor 2/antioxidant responsive element (Nrf2/ARE) small molecule agonists: luciferase reporter gene qHTS assay in human keratinocytes (AID 1919969); also: nearly all actives have a fitted effect of over 35% in size
[3] = molecular target: Gonadotropin-releasing hormone receptor (Homo sapiens) (UniProt P30968); test: Human gonadotropin-releasing hormone receptor (GnRHR) small molecule agonists, calcium flux assay in GnRHR-HEK293 cells (AID 1920063); also: nearly all actives have a fitted effect of over 35% in size
Gonadotropin-releasing hormone receptor (Homo sapiens), sequence (P30968 whole entry, looked up): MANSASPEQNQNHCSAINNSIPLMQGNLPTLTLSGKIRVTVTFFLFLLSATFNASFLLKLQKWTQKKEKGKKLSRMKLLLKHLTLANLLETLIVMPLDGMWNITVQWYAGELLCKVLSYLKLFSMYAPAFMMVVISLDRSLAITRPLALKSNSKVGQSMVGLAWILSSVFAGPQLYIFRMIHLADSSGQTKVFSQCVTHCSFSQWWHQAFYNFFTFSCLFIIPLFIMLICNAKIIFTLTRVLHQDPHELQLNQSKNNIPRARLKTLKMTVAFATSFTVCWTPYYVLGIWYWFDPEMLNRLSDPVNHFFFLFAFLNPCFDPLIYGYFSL
Outline: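 Calcium flux, agonist mode, human GnRHR stably integrated in HEK293; dye 1 h at 37 C before compound; Ex/Em=480/540 kinetic read, 3 min; 15 concentrations, triplicate.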

[4] = molecular target: KiSS-1 receptor (Homo sapiens) (UniProt Q969F8); test: Human kisspeptin (KISS1R) small molecule agonists, calcium flux assay in KISS1R-HEK293 cells (AID 1920064; active = well fitted curve in the direction sought with a large enough effect in the repeat runs; an effect the other way counts as inactive or inconclusive)
KiSS-1 receptor (Homo sapiens), sequence (Q969F8 whole entry, looked up): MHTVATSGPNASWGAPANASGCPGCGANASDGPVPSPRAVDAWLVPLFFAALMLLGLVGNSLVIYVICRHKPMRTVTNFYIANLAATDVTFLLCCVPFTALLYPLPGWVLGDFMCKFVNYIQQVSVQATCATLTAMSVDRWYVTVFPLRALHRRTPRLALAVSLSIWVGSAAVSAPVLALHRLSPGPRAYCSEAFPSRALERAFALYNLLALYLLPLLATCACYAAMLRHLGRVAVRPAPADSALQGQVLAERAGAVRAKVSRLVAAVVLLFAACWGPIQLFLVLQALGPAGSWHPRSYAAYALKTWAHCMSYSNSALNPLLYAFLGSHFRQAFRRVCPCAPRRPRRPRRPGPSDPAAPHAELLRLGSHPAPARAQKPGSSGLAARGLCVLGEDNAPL
Outline: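 Triplicate 15-concentration series were applied to dye-loaded human KISS1R HEK293 cells, and agonist-evoked calcium fluorescence was captured for 3 min.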

[5] = G protein-coupled receptor (GPCR) small molecule agonists, calcium flux assay: HEK293 wild type cell line counter screen (AID 1920065)
Outline: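 Non-specific calcium responders were flagged by adding DMSO-dissolved compounds to dye-loaded cells and reading 480/540 nm fluorescence each second for 3 min; ATP served as positive control.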

[6] = p53 small molecule agonists, cell-based qHTS assay with human liver microsomes: qHTS cell viability counter screen (AID 1963579); also: nearly all actives have a fitted effect of over 45% in size
Outline: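 Tox21 library compounds, delivered from DMSO stocks, were tested on p53RE-bla cells together with 0.5 mg/mL human liver microsomes and 0.5 mg/mL NADPH (final) over 16 h at 37 C; CellTiter-Glo luminescence served as the cytotoxicity measure.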

[7] = p53 small molecule agonists, cell-based qHTS assay with rat liver microsomes: qHTS cell viability counter screen (AID 1963580); also: nearly all actives have a fitted effect of over 45% in size
Outline: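 Cytotoxicity counter screen: intracellular ATP read by CellTiter-Glo luminescence in the p53 reporter wells. HCT-116 p53RE-bla cells were treated for 16 h at 37 C alongside rat liver microsomes and NADPH, each 0.5 mg/mL final.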

[8] = p53 small molecule agonists, cell-based qHTS assay: qHTS cell viability counter screen (AID 1963581); also: nearly all actives have a fitted effect of over 45% in size
Outline: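 Multiplexed with the reporter read, a CellTiter-Glo step (30 min, room temperature) gauges ATP-based viability of HCT-116 p53RE-bla cells after 16 h compound incubation at 37 C.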

[9] = molecular target: 5-hydroxytryptamine receptor 2A (Homo sapiens) (UniProt P28223); test: 5-hydroxytryptamine receptor 2A (HTR2A) small molecule antagonists, cell-based qHTS assay (AID 1963586); also: nearly all actives have a fitted effect of over 45% in size
5-hydroxytryptamine receptor 2A (Homo sapiens), sequence (P28223 whole entry, looked up): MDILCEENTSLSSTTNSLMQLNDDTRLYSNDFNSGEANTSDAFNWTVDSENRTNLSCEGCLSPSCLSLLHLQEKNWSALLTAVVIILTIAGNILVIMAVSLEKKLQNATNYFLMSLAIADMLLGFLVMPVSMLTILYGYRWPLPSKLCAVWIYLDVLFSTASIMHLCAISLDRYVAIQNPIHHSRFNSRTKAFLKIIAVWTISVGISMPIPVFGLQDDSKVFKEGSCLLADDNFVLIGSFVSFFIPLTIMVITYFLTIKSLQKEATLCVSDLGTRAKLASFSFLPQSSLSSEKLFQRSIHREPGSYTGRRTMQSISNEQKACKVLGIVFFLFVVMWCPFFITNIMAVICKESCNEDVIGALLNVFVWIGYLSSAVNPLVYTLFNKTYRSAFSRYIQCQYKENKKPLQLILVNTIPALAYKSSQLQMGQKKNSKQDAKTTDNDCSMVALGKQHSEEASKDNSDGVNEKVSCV
Outline: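 CHO cells stably expressing human HTR2A were plated for 18 h at 37 C, then loaded with calcium dye for 1 h. Compounds were preincubated 5 min at room temperature before DOI (4 nM solution) was added. Kinetic fluorescence was read for 3 min.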

[10] = molecular target: 5-hydroxytryptamine receptor 2A (Homo sapiens) (UniProt P28223); test: 5-hydroxytryptamine receptor 2A (HTR2A) small molecule agonists, cell-based qHTS assay (AID 1963587); also: nearly all actives have a fitted effect of over 30% in size
Outline: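 Kinetic calcium-flux fluorescence (2 min, 1 sec intervals) after compound addition in agonist mode. HTR2A-CHO cells were cultured 18 h, then dye-loaded 1 h at 37 C.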

[11] = molecular target: Muscarinic acetylcholine receptor M1 (Homo sapiens) (UniProt P11229); test: Cholinergic receptor muscarinic 1 (CHRM1) small molecule antagonists, cell-based qHTS assay (AID 1963588); also: nearly all actives have a fitted effect of over 40% in size
Muscarinic acetylcholine receptor M1 (Homo sapiens), sequence (P11229 whole entry, looked up): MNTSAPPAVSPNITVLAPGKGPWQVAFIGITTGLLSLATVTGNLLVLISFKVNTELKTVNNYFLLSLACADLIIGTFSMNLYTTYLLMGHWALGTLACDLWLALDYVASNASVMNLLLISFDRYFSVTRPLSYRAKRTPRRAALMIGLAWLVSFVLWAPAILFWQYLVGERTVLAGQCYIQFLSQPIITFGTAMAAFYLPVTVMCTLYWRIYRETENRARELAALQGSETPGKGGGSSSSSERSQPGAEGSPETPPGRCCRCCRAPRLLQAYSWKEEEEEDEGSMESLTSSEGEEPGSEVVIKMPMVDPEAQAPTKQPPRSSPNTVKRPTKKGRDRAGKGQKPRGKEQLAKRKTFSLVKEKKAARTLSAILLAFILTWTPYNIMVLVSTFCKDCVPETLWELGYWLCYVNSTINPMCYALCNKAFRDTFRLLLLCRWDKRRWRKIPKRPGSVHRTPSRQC
Outline: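 Compounds were tested at 15 concentrations in three independent runs. Dye-loaded CHRM1-CHO cells were exposed 5 min at room temperature before stimulation by acetylcholine added at 50nM. Intracellular calcium was read kinetically on FDSS for 3 min.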

[12] = molecular target: Muscarinic acetylcholine receptor M1 (Homo sapiens) (UniProt P11229); test: Cholinergic receptor muscarinic 1 (CHRM1) small molecule agonists, cell-based qHTS assay (AID 1963589); also: nearly all actives have a fitted effect of over 35% in size
Outline: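 qHTS, 15-point titration, 3 independent runs: compounds pin-transferred onto dye-loaded CHRM1-CHO cells (human M1), calcium fluorescence followed every second to detect agonism.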

[13] = cAMP Responsive Elements (CRE) small molecule agonists, cell-based qHTS assay (AID 1963590)
Outline: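 Quantitative HTS for CRE agonists: HEK 293T CRE-bla cells, overnight plating, 3 h compound incubation at 37 C/5% CO2, then 2 h room-temperature LiveBLAzer B/G FRET substrate loading.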

[14] = cAMP Responsive Elements (CRE) small molecule antagonists, cell-based qHTS assay (AID 1963591; active = well fitted inhibition curve with a large enough effect in the signal ratio in the repeat runs, not every such curve was filed as active; the % refers to the signal ratio)
Outline: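 Fluorescence intensity from cleaved LiveBLAzer B/G substrate (2 h, room temperature) quantified CRE-bla activity in HEK 293T cells exposed 3 h to compound with 0.25 uM final NKH477.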

[15] = molecular target: Beta-2 adrenergic receptor (Homo sapiens) (UniProt P07550); test: Adrenergic beta2 receptor (ADRB2) small molecule antagonists, cell-based qHTS assay (AID 1963592); also: series mostly up to about 92 µM; nearly all actives have a fitted effect of over 50% in size
Beta-2 adrenergic receptor (Homo sapiens), sequence (P07550 whole entry, looked up): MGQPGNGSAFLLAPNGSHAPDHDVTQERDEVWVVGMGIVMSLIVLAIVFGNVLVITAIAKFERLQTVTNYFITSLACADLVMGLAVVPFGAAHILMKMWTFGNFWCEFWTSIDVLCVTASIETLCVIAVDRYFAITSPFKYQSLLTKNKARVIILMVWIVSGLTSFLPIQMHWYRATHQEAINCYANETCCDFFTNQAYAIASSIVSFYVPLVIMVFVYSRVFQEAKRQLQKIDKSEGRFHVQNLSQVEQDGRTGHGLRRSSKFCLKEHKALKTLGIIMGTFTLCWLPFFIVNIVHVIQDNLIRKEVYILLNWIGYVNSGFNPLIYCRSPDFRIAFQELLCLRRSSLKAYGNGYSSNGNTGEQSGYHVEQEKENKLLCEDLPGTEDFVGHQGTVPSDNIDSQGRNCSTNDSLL
Outline: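 Assay format: CHO-ADRB2 cells, 18-20hr seeding at 37C/5% CO2, then compound plus 1nM isoproterenol agonist mix for 0.5hr RT. Homogeneous time-resolved fluorescence cAMP detection after 1hr, expressed as 665/615 nm ratio.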

[16] = molecular target: Beta-2 adrenergic receptor (Homo sapiens) (UniProt P07550); test: Adrenergic beta2 receptor (ADRB2) small molecule agonists, cell-based qHTS assay (AID 1963593);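 also: CHO cells stably overexpressing human ADRB2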
Outline: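 CHO cells stably over-expressing ADRB2 were plated overnight at 37C, then dosed with compounds plus a stimulation mix containing 100uM IBMX and 25uM Ro-20-1724 for 0.5hr at room temperature. cAMP was measured by HTRF competition, 1hr.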

[17] = molecular target: D(2) dopamine receptor (Homo sapiens) (UniProt P14416); test: Dopamine D2 receptor (DRD2) small molecule agonists, cell-based qHTS assay (AID 1963594); also: nearly all actives have a fitted effect of over 35% in size
D(2) dopamine receptor (Homo sapiens), sequence (P14416 whole entry, looked up): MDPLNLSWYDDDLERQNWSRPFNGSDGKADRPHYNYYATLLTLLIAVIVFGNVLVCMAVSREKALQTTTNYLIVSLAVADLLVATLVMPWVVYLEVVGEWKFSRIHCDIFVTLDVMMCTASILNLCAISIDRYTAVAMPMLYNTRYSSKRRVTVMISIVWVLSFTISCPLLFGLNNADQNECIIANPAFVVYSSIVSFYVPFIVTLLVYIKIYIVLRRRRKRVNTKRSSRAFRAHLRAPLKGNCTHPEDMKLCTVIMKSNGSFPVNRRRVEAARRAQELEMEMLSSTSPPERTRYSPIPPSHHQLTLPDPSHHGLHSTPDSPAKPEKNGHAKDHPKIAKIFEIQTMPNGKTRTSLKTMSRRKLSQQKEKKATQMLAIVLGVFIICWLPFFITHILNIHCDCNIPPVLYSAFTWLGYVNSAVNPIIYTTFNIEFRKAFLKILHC
Outline: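 cAMP accumulation in DRD2-HEK293 cells measured by HTRF after 1 h detection; compounds added 10 min before NKH477 (200nM […]) forskolin-analogue stimulation, 30 min at room temperature, with Ro20-1724 present at 0.1 mM final.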

[18] = molecular target: D(2) dopamine receptor (Homo sapiens) (UniProt P14416); test: Dopamine D2 receptor (DRD2) small molecule antagonists, cell-based qHTS assay (AID 1963595; active = well fitted inhibition curve with a large enough effect in the signal ratio in the repeat runs, with a control signal flat; the % refers to the signal ratio)
Outline: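 HEK293 cells stably expressing DRD2 were preincubated with 0.1 mM Ro20-1724, then with compound for 10 min at room temperature. Cells were stimulated with 200 nM NKH477 plus 12 nM quinpirole for 30 min, and cAMP was read by HTRF.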
% is scaled to controls: 0 for no effect and ±100 for the full control effect.

CCN[C@H]1C[C@H](C)S(=O)(=O)c2sc(S(N)(=O)=O)cc21
inactive: Potency [1] | Potency [2] | Potency [3] | Potency [4] | Potency [5] | Potency [6] | Potency [7] | Potency [8] | Potency [9] | Potency [10] | Potency [11] | Potency [12] | Potency [13] | Potency [14] | Potency [15] | Potency [16] | Potency [17] | Potency [18]

Nc1ccc(/C=C/c2ccc(N)cc2S(=O)(=O)O)c(S(=O)(=O)O)c1
inactive: activity change, negative = cytotoxicity [1] -4.83% [at 0.349 µM] | activity, positive = activation [2] -0.938% [at 0.349 µM] | activity change [3] -1.31% [at 0.217 µM, stronger effect = higher value] | activation [4] -0.667% [at 0.29 µM] | activation [5] -1.11% [at 0.217 µM] | activity change, negative = cytotoxicity [6] -0.304% [at 0.249 µM] | activity change, negative = cytotoxicity [7] 0.884% [at 0.249 µM] | activity change, negative = cytotoxicity [8] -1.67% [at 0.249 µM] | activity, negative = inhibition [9] 63.5% [at 0.233 µM] | activation [10] 1.96% [at 0.292 µM] | activity, negative = inhibition [11] 18% [at 0.232 µM] | activation [12] 0.145% [at 0.29 µM] | activation [13] -0.633% [at 0.349 µM] | activity change, negative = inhibition [14] -10.6% [at 0.349 µM] | activity change, negative = inhibition [15] -6.48% [at 0.349 µM] | activation [16] -7.68% [at 0.349 µM] | activation [17] -13.5% [at 0.349 µM] | activity change, negative = inhibition [18] 6.36% [at 0.348 µM]

CCC/C=C(\C=O)CC
inactive: Potency [1] | Potency [2] | Potency [3] | Potency [4] | Potency [5] | Potency [6] | Potency [7] | Potency [8] | Potency [9] | Potency [10] | Potency [11] | Potency [12] | Potency [13] | Potency [14] | Potency [15] | Potency [16] | Potency [17] | Potency [18]

CC(C)CCOCc1ccccc1
inactive: Potency [1] | Potency [2] | Potency [3] | Potency [4] | Potency [5] | Potency [6] | Potency [7] | Potency [8] | Potency [9] | Potency [10] | Potency [11] | Potency [12] | Potency [13] | Potency [14] | Potency [15] | Potency [16] | Potency [17] | Potency [18]

Nc1ccc(F)cc1
inactive: Potency [1] | Potency [2] | Potency [3] | Potency [4] | Potency [5] | Potency [6] | Potency [7] | Potency [8] | Potency [9] | Potency [10] | Potency [11] | Potency [12] | Potency [13] | Potency [14] | Potency [15] | Potency [17] | Potency [18]

CCCCCCCCCCCCCCC
inactive: Potency [1] | Potency [2] | Potency [3] | Potency [4] | Potency [5] | Potency [6] | Potency [7] | Potency [8] | Potency [9] | Potency [10] | Potency [11] | Potency [12] | Potency [13] | Potency [14] | Potency [17] | Potency [18]

CCCCC(CC)C(=O)OCCOCCOCCOCCOC(=O)C(CC)CCCC (stereo unspecified)
inactive: Potency [1] | Potency [2] | Potency [3] | Potency [4] | Potency [5] | Potency [6] | Potency [7] | Potency [8] | Potency [9] | Potency [10] | Potency [11] | Potency [12] | Potency [13] | Potency [14] | Potency [15] | Potency [18]

CC(C)COC(=O)CCCCC(=O)OCC(C)C
inactive: Potency [1] | Potency [2] | Potency [3] | Potency [4] | Potency [5] | Potency [6] | Potency [7] | Potency [8] | Potency [9] | Potency [10] | Potency [11] | Potency [12] | Potency [13] | Potency [14] | Potency [15] | Potency [17] | Potency [18]

CCNC(=O)NCc1cccc(Cl)c1
inactive: Potency [1] | Potency [2] | Potency [3] | Potency [4] | Potency [5] | Potency [6] | Potency [7] | Potency [8] | Potency [9] | Potency [10] | Potency [11] | Potency [12] | Potency [13] | Potency [14] | Potency [15] | Potency [17] | Potency [18]

CCCCCCCCCCCCC1CO1 (stereo unspecified)
inactive: Potency [1] | Potency [2] | Potency [3] | Potency [4] | Potency [5] | Potency [6] | Potency [7] | Potency [8] | Potency [9] | Potency [10] | Potency [11] | Potency [12] | Potency [13] | Potency [14] | Potency [15] | Potency [17] | Potency [18]

COc1ccccc1OCC1CNC(=O)O1 (stereo unspecified)
inactive: Potency [1] | Potency [2] | Potency [3] | Potency [4] | Potency [5] | Potency [6] | Potency [7] | Potency [8] | Potency [9] | Potency [10] | Potency [11] | Potency [12] | Potency [13] | Potency [14] | Potency [15] | Potency [17] | Potency [18]

CCOc1ccc(NS(=O)(=O)c2ccc(N)cc2)nn1
inactive: Potency [1] | Potency [2] | Potency [3] | Potency [4] | Potency [5] | Potency [6] | Potency [7] | Potency [8] | Potency [9] | Potency [10] | Potency [11] | Potency [12] | Potency [13] | Potency [14] | Potency [15] | Potency [17] | Potency [18]

Cc1ncc([N+](=O)[O-])n1CC(O)CCl (stereo unspecified)
inactive: Potency [1] | Potency [2] | Potency [3] | Potency [4] | Potency [5] | Potency [6] | Potency [7] | Potency [8] | Potency [9] | Potency [10] | Potency [11] | Potency [12] | Potency [13] | Potency [14] | Potency [15] | Potency [17] | Potency [18]

CC(C)(N)C#N
inactive: Potency [1] | Potency [2] | Potency [3] | Potency [4] | Potency [5] | Potency [6] | Potency [7] | Potency [8] | Potency [9] | Potency [10] | Potency [11] | Potency [12] | Potency [13] | Potency [14] | Potency [17] | Potency [18]

OC[C@H]1O[C@@H]2O[C@H]3[C@H](O)[C@@H](O)[C@@H](O[C@H]4[C@H](O)[C@@H](O)[C@@H](O[C@H]5[C@H](O)[C@@H](O)[C@@H](O[C@H]6[C@H](O)[C@@H](O)[C@@H](O[C@H]7[C@H](O)[C@@H](O)[C@@H](O[C@H]8[C@H](O)[C@@H](O)[C@@H](O[C@H]9[C@H](O)[C@@H](O)[C@@H](O[C@H]1[C@H](O)[C@H]2O)O[C@@H]9CO)O[C@@H]8CO)O[C@@H]7CO)O[C@@H]6CO)O[C@@H]5CO)O[C@@H]4CO)O[C@@H]3CO
inactive: Potency [1] | Potency [2] | Potency [3] | Potency [4] | Potency [5] | Potency [6] | Potency [7] | Potency [8] | Potency [9] | Potency [10] | Potency [11] | Potency [12] | Potency [13] | Potency [14] | Potency [16] | Potency [17] | Potency [18]
